The source of these data is PubChem BioAssay (EPA / NIEHS).

Records with an inconclusive call do not appear. Activity calls are given as the source filed them. The calls were made as follows, unless noted: active = hit-call score of the fitted dose curve at least 0.9, where 1 is the maximum; inconclusive = response in the unintended direction; inactive = score below 0.9.

In experiment [1] the target is Retinoic acid receptor RXR-alpha (Homo sapiens) (UniProt P19793). Briefly: ATG_RXRa_TRANS: Attagene TRANS-FACTORIAL HepG2 Assay for human Retinoid X Receptor alpha (RXRa) (AID 2283012). The essentials:
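Chimeric NR-GAL4 trans-activation in HepG2, 24 h treatment; reporter transcripts quantified by fluorescence on capillary electrophoresis, analysed for upward change from DMSO.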

In experiment [2] the target is human Retinoid X Receptor beta (RXRb), RXRB (gene 6257) (UniProt P28702). Description: ATG_RXRb_TRANS: Attagene TRANS-FACTORIAL HepG2 Assay for human Retinoid X Receptor beta (RXRb) (AID 2283013). The essentials:
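After a 24 h incubation with test chemical, transfected HepG2 cells carrying NR-Gal4 fusions and GAL4-UAS reporter transcription units yield RNA whose reporter cDNA is FAM-labelled, HpaI-cut and sized by capillary electrophoresis; increases over DMSO are scored.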

Experiment [3] addresses human Thyroid Receptor alpha (THRa1), THRA (gene 7067) (UniProt P10827). Description: ATG_THRa1_TRANS: Attagene TRANS-FACTORIAL HepG2 Assay for human Thyroid Receptor alpha (THRa1) (AID 2283014). The essentials:
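Transcripts from GAL4-UAS-driven reporters, measured after 24 h compound exposure by RT-PCR plus capillary electrophoresis of 6-FAM-labeled fragments, were fitted for gain of signal relative to DMSO. Cells: transiently transfected HepG2 expressing NR-Gal4 chimeras.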

Experiment [4] addresses human Vitamin D Receptor (VDR), VDR (gene 7421) (UniProt P11473). Description: ATG_VDR_TRANS: Attagene TRANS-FACTORIAL HepG2 Assay for human Vitamin D Receptor (VDR) (AID 2283022). The essentials:
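Transactivation by an exogenous VDR-Gal4 chimera in transiently transfected HepG2 cells was measured as reporter transcript level 24 hours after chemical treatment. RT-PCR products were analysed by capillary electrophoresis and fitted in the positive direction relative to DMSO.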

Read-out in experiment [5]: E-selectin (Homo sapiens) (UniProt P16581)
Briefly: BSK_3C_Eselectin: BioMAP Diversity Plus: 3C Assay for Eselectin Biomarker Activity (AID 2283015; active = hit-call score of the fitted dose curve at least 0.9, where 1 is the maximum; inactive = score below 0.9;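 also: cell surface E-selectin protein quantified by ELISA 24 h after dosing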). The settings on record: primary human endothelial cells (HUVEC); actives raise or lower the signal. The essentials:
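E-selectin ELISA readout, fitted bidirectionally relative to DMSO, taken 24 h post-dosing in HUVEC cultures of the 3C system. Overt cytotoxicity tracked with sulforhodamine B staining of parallel wells.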

Read-out in experiment [6]: Interleukin-1 alpha (IL1a), IL1A (gene 3552)
Briefly: BSK_BE3C_IL1a: BioMAP Diversity Plus: BE3C Assay for Interleukin-1 alpha (IL1a) Biomarker Activity (AID 2283016; active = hit-call score of the fitted dose curve at least 0.9, where 1 is the maximum; inactive = score below 0.9). To be noted: primary human bronchial epithelial cells; actives raise or lower the signal. The method, boiled down: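 Measured in human lung primary bronchial epithelial cells: IL-1a by ELISA at 24 h after dosing, with bidirectional fitting against DMSO.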

Read-out in experiment [7]: Monocyte Chemoattractant Protein-1 (MCP1), CCL2 (gene 6347)
Briefly: BSK_3C_MCP1: BioMAP Diversity Plus: 3C Assay for Monocyte Chemoattractant Protein-1 (MCP1) Biomarker Activity (AID 2283017; active = hit-call score of the fitted dose curve at least 0.9, where 1 is the maximum; inactive = score below 0.9). To be noted: primary human endothelial cells (HUVEC); actives raise or lower the signal. The method, boiled down: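 MCP-1 was measured by ELISA 24 h after dosing in primary HUVEC 3C cultures and fitted in both directions relative to DMSO; cytotoxicity was checked by SRB total-protein staining in parallel wells.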

Read-out in experiment [8]: Monocyte Chemoattractant Protein-1 (MCP1), CCL2 (gene 6347)
Description: BSK_4H_MCP1: BioMAP Diversity Plus: 4H Assay for Monocyte Chemoattractant Protein-1 (MCP1) Biomarker Activity (AID 2283018; active = hit-call score of the fitted dose curve at least 0.9, where 1 is the maximum; inactive = score below 0.9). The settings on record: primary human endothelial cells (HUVEC); actives raise or lower the signal. The essentials: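 Primary human umbilical vein endothelium is exposed to chemical for 24 h before MCP-1 is assayed by ELISA. Concentration-response fitted bidirectionally relative to DMSO.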

Read-out in experiment [9]: Human Leukocyte Antigen - DR isotype (HLADR), HLA-DRA (gene 3122)
Briefly: BSK_3C_HLADR: BioMAP Diversity Plus: 3C Assay for Human Leukocyte Antigen - DR isotype (HLADR) Biomarker Activity (AID 2283019; active = hit-call score of the fitted dose curve at least 0.9, where 1 is the maximum; inactive = score below 0.9;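 also: ELISA of cell-surface HLA-DR on HUVEC 24 h after dosing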). The settings on record: primary human endothelial cells (HUVEC); actives raise or lower the signal. The essentials:
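Bidirectional fitting against DMSO was applied to the HLA-DR ELISA signal from human umbilical vein endothelial cells, 24 h post-dose. Cytotoxicity came from parallel SRB total-protein staining; 3C proliferation was counted by SRB at 48 h.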

Read-out in experiment [10]: Interleukin-8 (IL8), CXCL8 (gene 3576)
Description: BSK_3C_IL8: BioMAP Diversity Plus: 3C Assay for Interleukin-8 (IL8) Biomarker Activity (AID 2283020; active = hit-call score of the fitted dose curve at least 0.9, where 1 is the maximum; inactive = score below 0.9). To be noted: primary human endothelial cells (HUVEC); actives raise or lower the signal. The method, boiled down: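 Using DMSO-treated wells as the baseline, bidirectional curve fitting was applied to ELISA-measured IL-8 from human umbilical vein endothelial cultures sampled 24 h after compound addition.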

Read-out in experiment [11]: Monokine induced gamma interferon (MIG), CXCL9 (gene 4283)
Briefly: BSK_3C_MIG: BioMAP Diversity Plus: 3C Assay for Monokine induced gamma interferon (MIG) Biomarker Activity (AID 2283021; active = hit-call score of the fitted dose curve at least 0.9, where 1 is the maximum; inactive = score below 0.9). The settings on record: primary human endothelial cells (HUVEC); actives raise or lower the signal. The essentials:
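ELISA-measured MIG in dosed HUVEC 3C cultures at 24 h, analysed by bidirectional fitting with DMSO defining baseline activity.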

A short description of experiment [12]: BSK_3C_SRB: Viability Assessment in the BioMAP Diversity Plus: 3C Assay (AID 2283023; active = hit-call score of the fitted dose curve at least 0.9, where 1 is the maximum; inactive = score below 0.9;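 also: fitted both ways against DMSO so a hit may be signal rise or drop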). The settings on record: primary human endothelial cells (HUVEC). The method, boiled down: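 Cytotoxicity readout in parallel HUVEC 3C cultures: after 24 h compound exposure, cells fixed with 10% TCA, stained with 0.1% SRB and read at 560 nm. Gain or loss relative to DMSO fitted.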

Read-out in experiment [13]: Matrix Metallopeptidase 1 (MMP1), MMP1 (gene 4312)
Description: BSK_BE3C_MMP1: BioMAP Diversity Plus: BE3C Assay for Matrix Metallopeptidase 1 (MMP1) Biomarker Activity (AID 2283024; active = hit-call score of the fitted dose curve at least 0.9, where 1 is the maximum; inactive = score below 0.9). The settings on record: primary human bronchial epithelial cells; actives raise or lower the signal. The essentials: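 In this multiplexed primary-cell system, human bronchial epithelium received chemicals for 24 h before an ELISA for MMP1. Values reflect bidirectional fits normalised to the DMSO baseline.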

A short description of experiment [14]: BSK_3C_Vis: BioMAP Diversity Plus: 3C Assay for Morphology Visualization (AID 2283025; active = hit-call score of the fitted dose curve at least 0.9, where 1 is the maximum; inactive = score below 0.9;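 also: fitted both ways so gain or loss versus DMSO counts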). The settings on record: primary human endothelial cells (HUVEC). The method, boiled down:
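Light-microscopy morphology readout, 24 h exposure, human primary umbilical vein endothelium; analysed relative to DMSO with bidirectional fitting.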

Read-out in experiment [15]: Pselectin, SELP (gene 6403)
Briefly: BSK_4H_Pselectin: BioMAP Diversity Plus: 4H Assay for Pselectin Biomarker Activity (AID 2283026; active = hit-call score of the fitted dose curve at least 0.9, where 1 is the maximum; inactive = score below 0.9). To be noted: primary human endothelial cells (HUVEC); actives raise or lower the signal. The essentials:
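Bidirectional fits against DMSO gave the endpoint. Cells: primary human umbilical vein endothelium, chemical-treated for 24 h before ELISA detection of P-selectin.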

Experiment [16] is described as follows: BSK_4H_SRB: Viability Assessment in the BioMAP Diversity Plus: 4H Assay (AID 2283027; active = hit-call score of the fitted dose curve at least 0.9, where 1 is the maximum; inactive = score below 0.9;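 also: cells exposed to compound for 24 h before staining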). The settings on record: primary human endothelial cells (HUVEC). The essentials:
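Cytotoxicity read-out in primary human endothelial cells: after 24 h compound exposure, cells were TCA-fixed (10%), stained with 0.1% SRB and absorbance taken at 560 nm. Values fitted in both directions relative to DMSO.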

The nature of experiment [17]: BSK_BE3C_SRB: Viability Assessment in the BioMAP Diversity Plus: BE3C Assay (AID 2283028; active = hit-call score of the fitted dose curve at least 0.9, where 1 is the maximum; inactive = score below 0.9). The settings on record: primary human bronchial epithelial cells. The essentials:
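Cytotoxicity read-out: SRB (0.1%) staining of TCA-fixed (10%) human lung bronchial epithelial cells, absorbance 560 nm, 24 h post-dosing. Curves fitted both directions relative to DMSO.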

Read-out in experiment [18]: Thrombomodulin, THBD (gene 7056)
Description: BSK_3C_Thrombomodulin: BioMAP Diversity Plus: 3C Assay for Thrombomodulin Biomarker Activity (AID 2283029; active = hit-call score of the fitted dose curve at least 0.9, where 1 is the maximum; inactive = score below 0.9). To be noted: primary human endothelial cells (HUVEC); actives raise or lower the signal. The method, boiled down: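 In a multiplexed primary-cell system, human umbilical vein endothelium received chemical and was assayed 24 h later for thrombomodulin by ELISA. Parallel cultures were SRB-stained (0.1% SRB after 10% TCA fixation, read at 560 nm) to flag cytotoxicity.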

Read-out in experiment [19]: Urokinase-type plasminogen activator receptor (uPAR), PLAUR (gene 5329)
Briefly: BSK_4H_uPAR: BioMAP Diversity Plus: 4H Assay for Urokinase-type plasminogen activator receptor (uPAR) Biomarker Activity (AID 2283030; active = hit-call score of the fitted dose curve at least 0.9, where 1 is the maximum; inactive = score below 0.9). The settings on record: primary human endothelial cells (HUVEC); actives raise or lower the signal. The method, boiled down: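 uPAR level read by ELISA on HUVEC cultures (BioMAP 4H) 24 h post-dosing, analyzed for gain or loss relative to DMSO. Parallel SRB staining assessed overt cytotoxicity.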

Read-out in experiment [20]: Vascular endothelial growth factor receptor 2 (Homo sapiens) (UniProt P35968)
Description: BSK_4H_VEGFRII: BioMAP Diversity Plus: 4H Assay for Vascular endothelial growth factor receptor 2 (VEGFR2) Biomarker Activity (AID 2283031; active = hit-call score of the fitted dose curve at least 0.9, where 1 is the maximum; inactive = score below 0.9). The settings on record: primary human endothelial cells (HUVEC); actives raise or lower the signal. The method, boiled down: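 Measured by ELISA after 24 h of compound treatment: VEGFR2 on primary human umbilical vein endothelial cells, fitted in both directions relative to DMSO. Parallel cultures received SRB staining (560 nm) for overt cytotoxicity.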

Chain of human Vitamin D Receptor (VDR), VDR (gene 7421) (P11473 whole entry, looked up, the tested form may be a part): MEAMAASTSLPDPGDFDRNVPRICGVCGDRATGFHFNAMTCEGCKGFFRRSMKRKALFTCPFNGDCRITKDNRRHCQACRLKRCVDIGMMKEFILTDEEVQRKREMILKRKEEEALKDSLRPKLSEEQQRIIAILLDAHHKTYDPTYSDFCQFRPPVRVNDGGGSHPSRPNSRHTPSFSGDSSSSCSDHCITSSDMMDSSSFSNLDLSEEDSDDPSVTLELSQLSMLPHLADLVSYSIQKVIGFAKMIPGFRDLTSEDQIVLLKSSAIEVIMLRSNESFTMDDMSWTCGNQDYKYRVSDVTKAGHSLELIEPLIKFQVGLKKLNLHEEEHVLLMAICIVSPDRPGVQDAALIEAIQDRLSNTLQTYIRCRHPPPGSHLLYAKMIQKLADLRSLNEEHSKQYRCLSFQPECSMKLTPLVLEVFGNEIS
Chain of human Retinoid X Receptor beta (RXRb), RXRB (gene 6257) (P28702 whole entry, looked up, the tested form may be a part): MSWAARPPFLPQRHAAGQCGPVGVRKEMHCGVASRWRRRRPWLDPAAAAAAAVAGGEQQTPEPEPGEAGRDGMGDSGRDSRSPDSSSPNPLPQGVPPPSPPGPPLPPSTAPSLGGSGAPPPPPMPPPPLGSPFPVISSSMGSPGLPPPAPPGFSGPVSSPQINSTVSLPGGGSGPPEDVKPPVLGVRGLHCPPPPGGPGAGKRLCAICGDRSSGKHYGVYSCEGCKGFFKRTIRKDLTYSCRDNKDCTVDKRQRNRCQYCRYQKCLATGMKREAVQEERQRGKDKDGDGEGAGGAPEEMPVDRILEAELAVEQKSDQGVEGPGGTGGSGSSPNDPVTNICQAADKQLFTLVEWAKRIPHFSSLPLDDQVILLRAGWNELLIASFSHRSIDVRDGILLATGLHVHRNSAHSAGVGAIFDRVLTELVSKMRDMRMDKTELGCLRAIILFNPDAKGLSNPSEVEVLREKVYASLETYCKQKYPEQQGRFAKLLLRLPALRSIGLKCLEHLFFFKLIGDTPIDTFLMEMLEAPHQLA
Chain of Retinoic acid receptor RXR-alpha (Homo sapiens) (P19793 whole entry, looked up, the tested form may be a part): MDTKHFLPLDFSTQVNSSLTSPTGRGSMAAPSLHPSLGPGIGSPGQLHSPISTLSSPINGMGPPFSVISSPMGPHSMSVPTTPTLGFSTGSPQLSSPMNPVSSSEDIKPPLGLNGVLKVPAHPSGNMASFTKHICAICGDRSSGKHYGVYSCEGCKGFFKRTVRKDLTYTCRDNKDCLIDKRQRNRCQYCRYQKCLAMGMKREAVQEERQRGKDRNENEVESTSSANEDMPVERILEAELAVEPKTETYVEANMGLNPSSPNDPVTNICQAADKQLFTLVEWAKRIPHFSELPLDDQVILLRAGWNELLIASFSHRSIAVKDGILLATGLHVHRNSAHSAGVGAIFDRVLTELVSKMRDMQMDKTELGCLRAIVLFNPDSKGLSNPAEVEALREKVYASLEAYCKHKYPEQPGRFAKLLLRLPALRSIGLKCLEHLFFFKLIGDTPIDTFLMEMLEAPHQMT
Chain of human Thyroid Receptor alpha (THRa1), THRA (gene 7067) (P10827 whole entry, looked up, the tested form may be a part): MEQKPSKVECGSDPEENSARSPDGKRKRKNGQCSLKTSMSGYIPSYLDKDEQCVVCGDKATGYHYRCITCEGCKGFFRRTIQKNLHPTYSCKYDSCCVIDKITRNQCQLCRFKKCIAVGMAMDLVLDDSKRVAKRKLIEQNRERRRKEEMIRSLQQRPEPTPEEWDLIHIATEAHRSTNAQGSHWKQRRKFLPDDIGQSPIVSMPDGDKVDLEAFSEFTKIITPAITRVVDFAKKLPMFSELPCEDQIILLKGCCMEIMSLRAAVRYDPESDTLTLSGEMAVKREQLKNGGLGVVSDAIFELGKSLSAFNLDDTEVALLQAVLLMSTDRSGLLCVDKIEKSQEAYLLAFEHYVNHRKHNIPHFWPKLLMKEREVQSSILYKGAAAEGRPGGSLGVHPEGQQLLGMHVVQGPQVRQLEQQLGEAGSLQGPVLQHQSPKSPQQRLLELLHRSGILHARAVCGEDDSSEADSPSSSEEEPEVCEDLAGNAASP
Chain of E-selectin (Homo sapiens) (P16581 whole entry, looked up): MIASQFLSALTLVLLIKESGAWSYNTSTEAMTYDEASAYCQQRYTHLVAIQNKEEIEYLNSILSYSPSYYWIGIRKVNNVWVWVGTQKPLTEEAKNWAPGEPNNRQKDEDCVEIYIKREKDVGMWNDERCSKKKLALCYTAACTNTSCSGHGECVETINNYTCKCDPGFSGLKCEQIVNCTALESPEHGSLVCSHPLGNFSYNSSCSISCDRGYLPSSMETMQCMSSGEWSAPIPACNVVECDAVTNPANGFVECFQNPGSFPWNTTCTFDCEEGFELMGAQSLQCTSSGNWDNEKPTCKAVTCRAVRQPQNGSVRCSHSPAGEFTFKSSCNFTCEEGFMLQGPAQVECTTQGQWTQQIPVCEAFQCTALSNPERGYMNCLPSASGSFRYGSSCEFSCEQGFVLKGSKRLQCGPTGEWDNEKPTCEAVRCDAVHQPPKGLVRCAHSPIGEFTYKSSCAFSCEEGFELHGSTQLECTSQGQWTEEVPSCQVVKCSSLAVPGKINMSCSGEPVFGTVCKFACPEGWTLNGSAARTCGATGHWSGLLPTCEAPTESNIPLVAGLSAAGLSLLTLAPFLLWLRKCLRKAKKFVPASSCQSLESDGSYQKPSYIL

As to `CCOCCOCCOCC`, the molecule was called inactive in experiment [1].

Regarding `CCC(=O)O[C@@H]1C[C@H]2CC[C@]1(C)C2(C)C`, the molecule was called inactive in experiment [1] and in [2].

`CC(C)(C)c1ccc(C(=O)O)cc1`: the molecule was classed as inactive in experiment [1] and in experiment [2].

On to `CCCCCCC(O)CCCCCCCCCCC(=O)O` (stereo not drawn), for which the result in [1] was inactive. The half-maximal activity concentration (AC50) in [2] was 22.7 µM (active).

`COC(C)(C)CC(C)=O`: the outcome in [1] and in [2] was inactive.

With `O=C(O)CCCCCCCCCCCC(=O)O`, the molecule was called inactive in [1].

Regarding `CCCCCCC(=O)c1ccccc1`, the call in experiment [1] was inactive.

With `CCCCCCCCc1ccc(S(=O)(=O)O)cc1`, the outcome in [1] and in experiment [2] was inactive.

Turning to `C=CCCCCCCCCCC`, the call in experiment [1] and in experiment [2] was inactive.

`Cc1c(OCC(F)(F)F)ccnc1CS(=O)c1nc2ccccc2[nH]1` (stereo not drawn): the call in experiment [1] was inactive.

Regarding `CN(C)c1ccncc1`, the call in experiment [1] was inactive.

For the molecule `O=C(O)c1cccnc1C(=O)O`, the molecule was classed as inactive in [1] and in experiment [2].

On to `CCOc1ccccc1O`, for which the molecule was called inactive in experiment [1].

Regarding `CC(=O)NCCO`, the result in experiment [1] and in experiment [2] was inactive.

`CC(C)C(OC(=O)c1ccccc1)C(C)(C)COC(=O)c1ccccc1` (stereo not drawn): the molecule was classed as inactive in [1], in experiment [3] and in experiment [4]. In addition, the AC50 in experiment [2] was 25.4 µM (active).

Consider `O=C1OC(=O)c2c(Cl)c(Cl)c(Cl)c(Cl)c21`, for which the outcome in experiment [1], in experiment [2] and in experiment [3] was inactive.

On to `CN(c1nccc(=O)[nH]1)C1CCN(c2nc3ccccc3n2Cc2ccc(F)cc2)CC1`, for which the call in [1], in experiment [2], in experiment [3], in experiment [5], in experiment [6] and in experiment [7] was inactive. The outcome in experiment [8], in experiment [9], in experiment [10], in experiment [11], in experiment [4] and in experiment [12] was inactive. Besides, the outcome in experiment [14], in [16], in [17], in experiment [18], in experiment [19] and in experiment [20] was inactive. The AC50 in experiment [13] and in [15] was 7.77 nM (active) in each case.

Consider `CCCCCCCCCCCCCC(=O)OCC(O)CO` (stereo not drawn), for which the outcome in experiment [1], in [2], in experiment [3] and in [4] was inactive.

In general, AC50 refers to the midpoint of the concentration-response curve, whichever way the signal moves.
